Bioassay records deposited in PubChem BioAssay by National Center for Advancing Translational Sciences (NCATS).
Shown is part of a subset that was picked to be rich in hits.
Sfp PPTase inh = blocks B. subtilis Sfp PPTase activity; Biochemical Sfp PPTase activity, qHTS; Potency, µM, hits mostly inhibitors; hit rate 3.5% among 310,000; AID 1490;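 further: the enzyme is Sfp with the accession as filed and its product quenches rhodamine fluorescence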
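Sfp 15 nM + cpd, 15 min RT; start w/ rhodamine-CoA 5 uM, BHQ-2-YbbR 12.5 uM (final); 50 mM Hepes pH 7.6, 10 mM MgCl2, 0.01% NP-40, 0.01% BSA; read 525/598 nm at 0 and 30 min.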
VDR inh = inhibitors of human vitamin D receptor; P11473; AID 504847; hit rate 0.93% among 400,000; VDR-SRC2-3 peptide fluorescence polarization, 2 h; Potency, µM, hits mostly inhibitors
Target sequence (P11473 whole entry, looked up): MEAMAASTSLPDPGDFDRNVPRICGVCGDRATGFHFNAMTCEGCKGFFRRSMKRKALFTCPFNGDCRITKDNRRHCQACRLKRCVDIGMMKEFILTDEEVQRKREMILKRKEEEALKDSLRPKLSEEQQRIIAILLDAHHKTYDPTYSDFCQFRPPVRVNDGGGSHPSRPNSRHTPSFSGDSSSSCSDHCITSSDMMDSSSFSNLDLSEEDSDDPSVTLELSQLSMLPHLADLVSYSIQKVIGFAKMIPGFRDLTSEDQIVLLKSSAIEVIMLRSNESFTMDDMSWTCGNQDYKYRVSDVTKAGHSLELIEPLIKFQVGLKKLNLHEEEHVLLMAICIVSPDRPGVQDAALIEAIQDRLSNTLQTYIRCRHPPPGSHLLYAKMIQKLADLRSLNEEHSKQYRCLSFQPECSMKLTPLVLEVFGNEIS
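Reagent solutions, kept cold and dark, are dispensed first; compounds are then pinned in at 23 nl, plates briefly spun, and incubated 2 h at ambient temperature. Inhibition of VDR–SRC2-3 peptide binding is read by fluorescence polarization.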
12-LOX inh = inhibitors of human 12S-lipoxygenase ALOX12; hit rate 1.1% among 580,000; purified 12hLO, xylenol orange hydroperoxide absorbance; Potency, µM (top dose mostly 108 µM), hits mostly inhibitors; P18054
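Hydroperoxide product was detected by ferrous iron/xylenol orange as the 573 to 405 nm absorbance ratio. Arachidonic acid at 40 uM (final) was turned over for 30 min at room temperature by 150 nM human 12hLO, pH 7.0 Hepes buffer, after 15 min compound preincubation.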
GRP78 ERSR act = induces the endoplasmic reticulum stress response in human glioma cells. U87-MG GRP78 promoter luciferase reporter, 16 h. Potency, µM, usual class: activators. hit rate 0.02% among 420,000; further: series mostly up to about 76 µM; nearly all actives have a fitted effect of over 35% in size
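Stably transfected U87-MG glioma cells carrying a GRP78-based luciferase sensor; 16 h compound incubation. Luminescence end-point read 10 min after Bright-Glo addition at room temperature.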
G9a inh = G9a (human) methyltransferase inhibition; hit rate 8.8% among 350,000; G9a H3K9 monomethylation, AlphaScreen, 2 h; AID 504332; Q96KQ7; Potency, µM (titrated, usually from 102 µM), usual class: inhibitors; further: nearly all actives have a fitted effect of over 75% in size
Target sequence (Q96KQ7 913-1193 limits assumed): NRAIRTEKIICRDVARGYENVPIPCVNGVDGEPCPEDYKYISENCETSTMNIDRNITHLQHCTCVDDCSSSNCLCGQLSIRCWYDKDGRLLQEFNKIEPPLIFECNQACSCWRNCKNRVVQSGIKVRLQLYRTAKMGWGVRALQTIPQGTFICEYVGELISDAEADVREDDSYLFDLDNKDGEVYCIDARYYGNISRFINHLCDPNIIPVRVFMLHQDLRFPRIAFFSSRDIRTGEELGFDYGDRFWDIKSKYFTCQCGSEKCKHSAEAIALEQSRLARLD
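Chemiluminescent proximity detection of H3K9 monomethylation, read after 10 min bead incubation in the dark. Reaction: 20 nM G9a, 500 nM biotin-H3K9 peptide, 20 uM SAM cofactor, 2 h, room temperature, following 15 min enzyme-compound preincubation.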
Numbers stand for hits; i = inactive; ? = inconclusive; nt = no result shown; ! = repeats disagree; [ ] = remark or other dose. The call rests on the fitted dose curve; in most records, active means well fitted curve in the direction sought with a large enough effect; inconclusive means small, poorly fitted or top-dose-only effect, or another doubt; inactive means no such curve, though single readings can be large; an effect the other way counts as inactive or inconclusive.

SMILES	Sfp PPTase inh	VDR inh	12-LOX inh	GRP78 ERSR act	G9a inh
CCOC(=O)N1CCC(NC(=O)c2cc3cc(OC)ccc3[nH]2)CC1	nt	nt	i	nt	nt
CCCCCCCCn1cnc2c(N)c(C)c(C)cc21	i	i	i	i	i[0.0925 µM]
O=C(Nc1cccc(S(=O)(=O)N2CCOCC2)c1)c1ccc2ccccc2n1	i	i	i	i	i[12.7 µM]
CC(C)C(C)NC(=O)CSc1ccc(S(=O)(=O)N2CCOCC2)cn1 (stereo not given)	nt	i	i	i	i[12.7 µM]
O=C(CSc1ncccn1)N1CCN(C(=O)CSc2ncccn2)CC1	i	i	i	i	i
CNC12CC3CC(CC(C3)C1)C2	nt	nt	i	nt	nt
CC(=O)c1c(C)[nH]c(C(=O)CSc2nnc(-c3ccco3)n2Cc2ccccc2)c1C	i	i	?	i	40µM
Cc1nc2sc(C(c3cccs3)N3CCN(C(=O)c4ccco4)CC3)c(O)n2n1 (stereo not given)	i	i	i	i	39.8µM
CCCCN(CCCNc1ncnc2nc[nH]c12)c1ccccc1	i	i	i	i	45µM
CN(CCCC(=O)Nc1ccccc1F)S(=O)(=O)c1ccc(F)cc1	i	i	i	i	i
COC(=O)c1ccccc1NC(=S)NC(=O)c1ccccc1	?	i	?	i	i[0.501 µM]
CN(C)c1ccc(CN(CC2CCCO2)C(=O)c2cc3ccccc3o2)cc1 (stereo not given)	nt	i	i	i	6.3µM
C=CCn1c(-c2cc3c(s2)CCC(CC)C3)n[nH]c1=S (stereo not given)	i	i	?	i	11µM
CCn1c(-c2ccc(OC)c(OC)c2)n[nH]c1=S	?	i	?	i	2µM
CCSC1=Nc2c(cnn2-c2ccc(C)c(Cl)c2)C2=NCCCN12	nt	nt	i	nt	nt
CCc1nc(CC)n2ccn(Cc3ccc(C#N)cc3)c(=O)c12	nt	nt	i	nt	nt
CCC(=O)Nc1nc2ccc(NC(=O)COc3ccccc3)cc2s1	i	i	nt	i	79µM
Cc1nn(-c2ccccc2)c2c1C(c1ccc([N+](=O)[O-])cc1)C(C#N)=C(N)O2 (stereo not given)	i	?	i	i	50.1µM
O=C(C1CCCN(Cc2cccc(F)c2)C1)N1CCCCC1 (stereo not given)	?	i	?	i	7.9µM
CCc1ccc(OCc2nnc(SCCN3CCOCC3)n2C)cc1	?	i	i	i	3.2µM
COc1ccc(C(=O)Nc2nc3c(s2)Cc2cc(OC)ccc2-3)cc1	79µM	?	?	i	45µM
CCOC(=O)C1CCN(C2=NC(=O)/C(=C/c3ccc(Cl)cc3)S2)CC1	i	i	?	i	i
CCN1C(=O)/C(=C\C=C\c2ccccc2[N+](=O)[O-])SC1=S	i	i	?	i	10µM
CSCc1cccc(C(=O)O)c1	nt	nt	i	nt	nt
COc1ccccc1N1C(=N)S/C(=C\c2ccc(-c3ccccc3C(=O)O)o2)C1=O	?	i	i	i	15.8µM
SMILES	Sfp PPTase inh	VDR inh	12-LOX inh	GRP78 ERSR act	G9a inh
COc1ccc(C(=O)NCC2COc3ccccc3O2)cc1OC (stereo not given)	nt	nt	i	nt	nt
N#Cc1ccc(Cl)cc1NC(=O)CNc1cccc(S(=O)(=O)N2CCCC2)c1	nt	i	i	i	44.7µM
N#CC1=C2SCN(Cc3ccccc3)CN2C(=O)CC1c1ccccc1F (stereo not given)	2µM	50µM	nt	i	1.8µM
CC(C)c1ccc(/C=C/C(=O)O)cc1	?	i	i	i	i[12.7 µM]
CCOc1ccc(NC(=O)CN(C)C(=O)c2ccc3nc(CC)c(CC)nc3c2)cc1OCC	nt	i	?	i	50µM
N#Cc1ccc(-c2nc(C3CC(=O)N(c4ccc(F)cc4)C3)no2)cc1 (stereo not given)	nt	nt	10µM	nt	nt
CCOC(=O)/C(C#N)=C/c1c(Oc2cccc(C)c2)nc2ccccn2c1=O	i	i	?	i	i
CCNc1ccccc1CP(=O)(c1ccccc1)c1ccccc1O (stereo not given)	1.4µM	20µM	i	i	?
Oc1c(/C=N/c2ccccn2)sc2ccccc12	i	i	?	i	8.9µM
O=C(NCCCc1ccccc1)c1cnc2n(c1=O)CCS2	i	i	i	i	i[12.7 µM]
Cc1ccc(-c2nc(Cn3nnc(-c4cccc(F)c4)n3)cs2)cc1	nt	nt	i	nt	nt
Cc1ccc(NS(=O)(=O)c2cc(C(=O)N3CCN(C)CC3)ccc2C)cc1	i	i	i	i	i
CCOC(=O)N1CCC(NC(=S)Nc2ccc3nc(N4CCN(C)CC4)cc(C)c3c2)CC1	i	i	i	i	?
Cc1cc(NC(=O)CN2CCN(c3ncccn3)CC2)no1	i	i	?	i	8.9µM
C/C=C\C=C\C(=O)N1CC2(CC(c3cccc(NC(=O)COc4ccc(Cl)cc4)c3)=NO2)C[C@H]1C(N)=O (stereo not given in full)	28µM	89µM	?	i	?
CC(C)NC(=S)N/N=C1\CCCCC1C1CCCCC1 (stereo not given)	i	?	22.4µM	i	22.4µM
O=c1c2ccccc2cnn1Cc1n[nH]c(=S)n1-c1ccccc1	?	i	i	i	7.94µM
C/C(=N\Nc1ccc(C(=O)c2c(C)cc3ccccn23)cc1[N+](=O)[O-])c1ccc(O)cc1	20µM	i	i	i	?
COc1ccc(-c2n[nH]c(=S)n2-c2ccc(C)cc2C)cc1	i	i	6.3µM	i	i[0.501 µM]
CCn1c2ccccc2c2cc(CNCCc3c[nH]c4ccccc34)ccc21	nt	nt	40µM	nt	nt
CCOC(=O)C1=C(CN2CCN(CC)CC2)NC(=O)NC1c1ccc(Cl)cc1 (stereo not given)	nt	i	i	i	i
O=C(NCc1ccccc1)/C(=C\c1ccccc1)NC(=O)c1ccco1	i	i	i	i	i
Cc1ccc2oc(=O)cc(N3CCOCC3)c2c1	nt	nt	i	nt	nt
O=C(Nc1cccc(-c2csc(Nc3ccc(Cl)cc3)n2)c1)c1cc([N+](=O)[O-])cc(C(F)(F)F)c1	i	i	i	i	i
CCN(CC)Cc1ccc(CNC(=O)c2ccc(Br)cc2F)cc1	nt	nt	i	nt	nt
SMILES	Sfp PPTase inh	VDR inh	12-LOX inh	GRP78 ERSR act	G9a inh
NCCCCCC(N)(C(=O)O)c1ccccc1 (stereo not given)	nt	nt	i	nt	nt
Cc1cccc(-c2cnc3n[nH]c(-c4ccccc4)c3n2)c1	nt	nt	i	nt	nt
O=C(O)C(c1c[nH]c2cc(F)ccc12)N1CCN(C(c2ccccc2)c2ccccc2)CC1 (stereo not given)	nt	nt	18µM	nt	nt
O=C(CSc1ncc(-c2ccccc2)[nH]1)Nc1cccc(C(F)(F)F)c1	nt	i	i	i	?
Cc1ccc(O)c(NC(=O)c2cc(-c3ccccn3)nc3ccccc23)c1	nt	nt	i	nt	nt
CCC1CSC(Nc2cccc(C)c2)=N1 (stereo not given)	nt	nt	i	nt	nt
O=[N+]([O-])c1ccc(Oc2cccc(Br)c2)c2ccncc12	?	i	i	i	25µM
C=C(C)C1CC=C(C)/C(=N/Nc2ccccc2[N+](=O)[O-])C1 (stereo not given)	i	i	i	i	10µM
CN1C(=O)/C(=C/c2ccc(O)c([N+](=O)[O-])c2)NC1=S	i	i	i	i	40µM
CCOC(=O)c1c(NC(=S)Nc2cc([N+](=O)[O-])ccc2OC)sc2c1CCCCC2	22µM	nt	nt	nt	?
Cc1nn(-c2ccc3nncn3n2)c2c1C(c1c(F)cccc1F)CC(=O)N2 (stereo not given)	nt	nt	i	nt	nt
O=c1oc2cc(OCc3nn[nH]n3)ccc2c2c1CCCC2	i	i	i	i	i
CCc1cccc(NC(=O)CCSCCC(=O)Nc2cccc(CC)c2)c1	i	i	i	i	50.1µM
CSc1ccccc1C(=O)NC1CCCN(Cc2ccccc2F)C1 (stereo not given)	i	i	?	i	10µM
CCOc1ccc(C(C)NC(=O)CC2Sc3ccccc3NC2=O)cc1OCC (stereo not given)	nt	nt	i	nt	nt
COC(=O)C1=C(C(=O)OC)C(c2ccccc2O)c2sc(=O)[nH]c2S1 (stereo not given)	8.9µM	20µM	45µM	i	10µM
